This is an account of results in PubChem BioAssay (NCI).

What all share (experiment): NCI-60 one-dose screen, 48 h (100 = growth as untreated, 0 = no growth, -100 = all killed)
Holding throughout (conditions): 10 µM unless noted

The test system of assay [1] is T-47D breast.
Assay [2] has as its system BT-549 breast.
The test system of assay [3] is MDA-MB-435 melanoma.
The subject of assay [4] is SW-620 colon.
The test system of assay [5] is MCF7 breast.
Assay [6] has as its system HCT-116 colon.
The test system of assay [7] is HCC-2998 colon.
Assay [8] concerns KM12 colon.

About 83,000 compounds went through this panel and 20% of them were active in at least one assay; those are over-represented in the sample as a whole.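 Activity criterion: percent growth below 10, measured after cells in 96-well plates were exposed to a single compound concentration for 48 hours.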 Unmarked numbers belong to inactive results. Active and inactive are the calls of the source.

Consider `O=C(O)[C@@H](Cc1ccc2ccccc2c1)NC(=O)n1c2ccccc2c2ccccc21`, for which the growth in assay [1] is 70.7%; in assay [2], 11.3%; in assay [3], -53% (active); in assay [4] it was 27.3%; in assay [5] it was 17.1%; in assay [6] it was 9.76% (active). Also, the growth in assay [7] was 21.4%; in assay [8] it was 18.5%.

`COc1ccc(NC(=O)Nc2ccc(OCCCCCC(=O)NO)cc2)cc1`: the growth is 107% in assay [1]; 99.5% in assay [2]; 94% in assay [3]; 99.7% in assay [4]; 98.3% in assay [5]; 92.3% in assay [6]. The growth in assay [7] was 110%.

Turning to `Cc1nc2ccccc2c(/C=C/c2ccccc2)c1C(=O)/C=C/c1ccccc1`, the growth is 15.6% in assay [1]; 40.6% in assay [2]; -17.2% (active) in assay [3]; -65.6% (active) in assay [4]; 17% in assay [5]; -43% (active) in assay [6]. For the same compound, the growth in assay [7] is 31.6%.

Consider `O=C(Nc1cc(Cl)ccc1O)c1cccc(Nc2ccnc(C(F)(F)F)c2)c1`, for which the growth was 10.8% in assay [1]; 34.9% in assay [2]; 31.2% in assay [3]; 62.9% in assay [4]; 26% in assay [5]; 26.1% in assay [6]. For the same compound, the growth in assay [7] was 25.5%.

For `Cc1cccc(-c2nc(Nc3ccc4ncsc4c3)c3ccccc3n2)n1`, the growth is 34.6% in assay [1]; 87.9% in assay [2]; 60.4% in assay [3]; 79.8% in assay [4]; 9.7% (active) in assay [5]; 77.4% in assay [6]. In addition, the values for the growth in assay [7] and in assay [8] were 116% and 63.1%, respectively.

Take `C=Cc1cnc(Nc2ccc(OC)cc2)nc1NCCCNC(=O)C1CCC1`: the growth is 66.8% in assay [1]; 26.4% in assay [2]; 70.3% in assay [3]; 47.5% in assay [4]; 53.6% in assay [5]; 21.5% in assay [6]. The values for the growth in assay [7] and in assay [8] were 78.8% and 39.1%, respectively.

On to `CN(C)c1ccc(-c2ccc3c(c2)c(-c2ccccc2)nc(=O)n3C)cn1`, for which the growth is 22.1% in assay [1]; 49.1% in assay [2]; -11.1% (active) in assay [3]; 26.3% in assay [4]; 18% in assay [5]; 22.1% in assay [6]. Further, the growth in assay [7] is 78.2%; in assay [8], 43.2%.

In the case of `CNCc1cccc2c1OCCOCCOCCNS(=O)(=O)c1ccc(cc1)-c1cnc(N)c(n1)C(=O)N2`, the growth in assay [1] was 70.4%; in assay [2], 28.3%; in assay [3], 35.1%; in assay [4] it was 15.5%; in assay [5] it was 11.8%; in assay [6] it was 7.19% (active). Moreover, the growth in assay [7] was 21.7%; in assay [8] it was 20.2%.

As to `O=c1nc(-c2ccccc2)c2cc(-c3ccc(C(F)(F)F)nc3)ccc2[nH]1`, the growth in assay [1] was 95.3%; in assay [2], 99.3%; in assay [3], 104%; in assay [4] it was 101%; in assay [5], 86.8%; in assay [6] it was 92.4%. For the same compound, the growth in assay [7] was 105%; in assay [8], 91.1%.

As for `Cc1ccc(CNc2ccc3nc(CCC(C)C)[nH]c3c2)cc1`, the growth in assay [1] was 84.4%; in assay [2] it was 93.4%; in assay [3] it was 97.2%; in assay [4] it was 91.9%; in assay [5], 89.2%; in assay [6], 80.4%. Moreover, the growth in assay [7] is 111%; in assay [8], 96.2%.

With `COc1cccc(NCc2nnc(Nc3ccc(Cl)cc3)c3ccccc23)c1`, the growth in assay [1] is -8.49% (active); in assay [2], -12.2% (active); in assay [3], -10.3% (active); in assay [4] it was 11.9%; in assay [5], -1.96% (active); in assay [6] it was -44.2% (active). Also, the growth was 2.79% (active) in assay [7] and -24.9% (active) in assay [8].

In the case of `Cn1ccc(=O)nc1`, the growth is 99.1% in assay [1]; 110% in assay [2]; 106% in assay [3]; 53.5% in assay [4]; 52.2% in assay [5]; 60.6% in assay [6]. Further, the growth was 96.8% in assay [7] and 95% in assay [8].

As to `NC(N)=NS(=O)(=O)c1ccc(NC2=C(I)C(=O)c3ncccc3C2=O)cc1`, the growth in assay [1] was 106%; in assay [2], 108%; in assay [3], 109%; in assay [4] it was 91.1%; in assay [5], 97.9%; in assay [6], 102%. For the same compound, the growth is 111% in assay [7] and 105% in assay [8].

With `N#Cc1nc(-c2ccccc2)oc1S(=O)(=O)N1CCN(c2ccc(F)cc2)CC1`, the growth is 55.8% in assay [1]; 59.7% in assay [2]; 67.5% in assay [3]; 32.9% in assay [4]; 38.5% in assay [5]; 52.8% in assay [6]. The figures for the growth in assay [7] and in assay [8] were 94% and 81.9%, respectively.

Regarding `CCNC(=O)Oc1ccc(/C(=C(/CC)Cc2ccccc2)c2ccc(OCCN3CCCC3)cc2)cc1`, the growth was 68.3% in assay [1]; 100% in assay [2]; 102% in assay [3]; 99.6% in assay [4]; 35.9% in assay [5]; 72.1% in assay [6]. Also, the growth was 91.3% in assay [7] and 98% in assay [8].

As for `C=CC(=O)Nc1ccc(Nc2nccc(-c3ccc(N4CCCC4)c(C#N)c3)n2)cc1`, the growth in assay [1] is 41.5%; in assay [2], 45.6%; in assay [3], -11.8% (active); in assay [4], 3% (active); in assay [5] it was 9.75% (active); in assay [6] it was 24.8%. In addition, the growth is 31.5% in assay [7] and 14.6% in assay [8].
